This is part of a sample that, as a whole, favours compounds with a hit. Of some 79,000 tested, about 15% had one in any assay. Cut-off read from the data, not from the text of the source: active = growth inhibition above about 70%; inactive = the rest.
Key:
[1] = NCI Yeast Anticancer Drug Screen. Data for the rad50 strain (AID 155);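 note: 0% = growth of vehicle-only cultures of the same strain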; conditions: S. cerevisiae rad50 strain growth inhibition; at 50.0 µM; hits give high values
In short: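 A DNA repair-deficient yeast mutant serves as the test organism; compound-induced growth inhibition is calculated against vehicle-treated cells.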

[2] = NCI Yeast Anticancer Drug Screen. Data for the mec2-1 strain (AID 157); conditions: S. cerevisiae mec2-1 strain, at 50.0 µM, hits give high values
In short: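 Yeast mec2-1 mutant treated with compound. Readout: growth inhibition vs vehicle controls.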

[3] = NCI Yeast Anticancer Drug Screen. Data for the sgs1 mgt1 strain (AID 161);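 note: 0% = growth of cultures given vehicle only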; conditions: S. cerevisiae sgs1 mgt1 strain, at 50.0 µM, hits give high values
In short: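 Read-out: growth inhibition vs vehicle controls. Cells: mutant yeast strain deficient in DNA damage repair.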

[4] = NCI Yeast Anticancer Drug Screen. Data for the cln2 rad14 strain (AID 165);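 note: 0% = growth equal to vehicle treated cultures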; conditions: S. cerevisiae cln2 rad14 strain, at 50.0 µM, hits give high values
In short: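 cln2 rad14 yeast strain; compound exposure; growth inhibition read vs vehicle controls.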

[5] = NCI Yeast Anticancer Drug Screen. Data for the bub3 strain (AID 167); conditions: S. cerevisiae bub3 mutant strain, at 50.0 µM, hits give high values
In short: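 Inhibition values come from growth of compound-treated mutant yeast normalised to vehicle-treated controls.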

[6] = NCI Yeast Anticancer Drug Screen. Data for the mlh1 rad18 strain (AID 175); conditions: S. cerevisiae mlh1 rad18 strain growth inhibition; at 50.0 µM; hits give high values
In short: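 Yeast w/ defined DNA-repair lesions; compound exposure; growth vs vehicle controls → % inhibition.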

Measured: growth inhibition

C[n+]1c(I)ccc2ccccc21
inactive: [1] 35% | [2] 36.5% | [3] 53.4% | [4] 15% | [5] 15.9% | [6] 36.3%

CCCC1OC(C2CC=CCC2C)OCC1CC (stereo not given)
inactive: [1] -9.25% | [2] 6.55% | [3] 2.95% | [4] -17.9% | [5] -3.45% | [6] -46%

Cc1cccc(C(C)C)c1NC(=O)C(=O)C(C#N)c1ccc(CC#N)cc1 (stereo not given)
inactive: [1] -27.9% | [2] 2.4% | [3] 17.9% | [4] -40% | [5] 1.55% | [6] 14.2%

OCC(I)CO
inactive: [1] 15.8% | [2] 3.45% | [3] 16.9% | [4] 1.45% | [5] 1.7% | [6] 16.6%

CC1CCCN(C(=O)Nc2ccc([N+](=O)[O-])cc2)C1 (stereo not given)
inactive: [1] 41.1% | [2] 31.3% | [3] 61.9% | [4] 25.8% | [5] 59.4% | [6] 43.8%

O=C(N/N=C/c1ccc(Cl)cc1Cl)c1ccccc1
inactive: [1] -13.8% | [2] -1.65% | [3] -2.95% | [4] -5.1% | [5] -8.65% | [6] -3.9%

COc1c(CC=C(C)C)c(O)c(C(CC(C)C)c2c(O)c(CC=C(C)C)c(O)c(C(C)=O)c2O)c(O)c1C(C)=O (stereo not given)
inactive: [1] 32.9% | [2] 41.5% | [3] 34% | [4] 41.3% | [5] 38.5% | [6] 31.1%

COC1(OC)N=C(N)C2(C#N)C(C)CC(=O)N(N(C)C)C12C#N (stereo not given)
inactive: [1] 7.15% | [2] 6.1% | [3] -27.4% | [4] -2.7% | [5] -37.4% | [6] -34.9%

COC(=O)C1Cc2ccc(C)cc2C1=O (stereo not given)
inactive: [1] -37.7% | [2] -4.6% | [3] -1.95% | [4] 26.1% | [5] 15.4% | [6] -4.3%

ONc1ncnc2nc[nH]c12
inactive: [1] -8.65% | [2] 5.4% | [3] 3.8% | [4] -1.65% | [5] -2.45% | [6] -11.3%

COc1ccc2cc(C(=O)O)ccc2c1OC
inactive: [1] 1.05% | [2] 1.7% | [3] 27% | [4] 25.1% | [5] -6.3% | [6] -3.85%

COc1ccc(Nc2cc[nH]c(=O)c2NC(C)=O)cc1
inactive: [1] 20.7% | [2] 4.9% | [3] 32.3% | [4] 14.7% | [5] 9.75% | [6] 21%

CSc1nc(=O)n(CCC#N)nc1SC
inactive: [1] 32.6% | [2] 21.9% | [3] 34.9% | [4] -7.65% | [5] 4.25% | [6] 12.2%

Cn1ncc2c(NCc3ccccc3)nc(Cl)nc21
inactive: [1] 6.5% | [2] -11.2% | [3] 16.4% | [4] -9.9% | [5] 5.85% | [6] 12.9%

COC1=CC(=O)c2ccccc2C1(CCC=C(C)C)C1=NC(C)(C)CO1 (stereo not given)
inactive: [1] -27% | [2] -11.6% | [3] 7.75% | [4] 5.65% | [5] -8.6% | [6] -11.6%

c1cc2c3c(cccc3c1)-c1nc3c(ccc4ccccc43)nc1-2
inactive: [1] -0.15% | [2] 22.8% | [3] 19.6% | [4] 11.6% | [5] 10.4% | [6] 12.3%

CC1(CO)COC(c2ccccc2)=N1 (stereo not given)
inactive: [1] 4.65% | [2] 2.85% | [3] 4.55% | [4] -8.9% | [5] -1.3% | [6] 0.75%

ClCCOCc1ccc(Cl)cc1Cl
inactive: [1] 24.6% | [2] 8.9% | [3] 8.4% | [4] 0.7% | [5] -3.7% | [6] 19.9%

COC(=O)c1cc(-c2ccc(N)cc2)c2c(=O)n(-c3ccccc3)[nH]c2n1
inactive: [1] 26.1% | [2] 19% | [3] 30.9% | [4] -0.65% | [5] -1.4% | [6] 6.45%

CCOc1cccc(-c2ccccc2)c1
inactive: [1] 18.3% | [2] 17.6% | [3] 16.9% | [4] 9.35% | [5] 1.1% | [6] -0.35%

— PubChem BioAssay (NCI)
